Source: PubChem BioAssay AID1255 (The Scripps Research Institute Molecular Screening Center, 2008)
About 330 (28%) of roughly 1,200 compounds were called active. Rule as the data show it: active = inhibition above about 17%; inactive = the rest. Only a sample is shown.

The compounds below were run against Neuropeptide Y receptor type 2 (Homo sapiens) (UniProt P49146) (assay: NPY-Y2 receptor antagonists, selectivity check, confirmation, counter-screen for NPY-Y1 antagonist project, HEK293-CNG cells, membrane potential fluorescence, triplicate (AID 1255;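 also: 0% = DMSO with agonist challenge and 100% = reference antagonist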)). Settings: antagonism, at 3.6 µM, stronger effect = higher value, cells given NPY, then isoproterenol.
Neuropeptide Y receptor type 2 (Homo sapiens), sequence (P49146 whole entry, looked up): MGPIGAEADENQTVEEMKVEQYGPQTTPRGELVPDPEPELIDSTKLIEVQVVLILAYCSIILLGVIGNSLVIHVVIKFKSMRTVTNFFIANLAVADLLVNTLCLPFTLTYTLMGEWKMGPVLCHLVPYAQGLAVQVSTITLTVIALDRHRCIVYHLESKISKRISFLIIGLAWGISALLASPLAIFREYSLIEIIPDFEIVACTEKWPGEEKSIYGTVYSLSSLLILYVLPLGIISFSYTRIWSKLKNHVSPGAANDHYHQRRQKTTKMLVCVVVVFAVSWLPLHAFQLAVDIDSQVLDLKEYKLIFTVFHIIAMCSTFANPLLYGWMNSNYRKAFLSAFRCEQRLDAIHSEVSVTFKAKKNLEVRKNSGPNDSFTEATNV

Compound	inhibition
CCCCCCCCn1c2c(c(=N)c3c1CCC3)CCCC2	44.6% (active)
COc1ccc(C(c2nnnn2C2CCCCC2)N2CCN(c3ccccc3F)CC2)cc1 (stereo not drawn)	10.2% (inactive)
CC(=O)OC(C)C[N+](C)(C)C (stereo not drawn)	12.9% (inactive)
COc1ccc(CCN(C(=O)COc2ccccc2)c2nc(-c3ccccc3)cs2)cc1OC	17.3% (active)
Cc1cc(C)c2[nH]c(=O)c(CN(Cc3ccccc3)C(=S)NCCCN(C)C)cc2c1	26.7% (active)
CC(C)Cn1cnc2c1c(=O)n(CC(O)c1ccccc1)c(=O)n2CC(C)C (stereo not drawn)	-0.53% (inactive)
O=C(NCCCN1CCOCC1)c1cnn2c(-c3ccccc3)cc(-c3ccccc3)nc12	18.8% (active)
Clc1ccccc1-c1cc(COc2ccc3ccccc3c2)no1	18.4% (active)
Cc1ccc(C(=O)N/C(=C/c2ccc(-c3cccc([N+](=O)[O-])c3)o2)C(=O)NCCCN(C)C)cc1	13.8% (inactive)
O=C(/C=C/c1ccco1)Nc1cccc(-c2nc3ccccc3[nH]2)c1	7.24% (inactive)
O=C(Cc1cccs1)N(CC1CCCO1)C1(C(=O)NC2CCCCC2)CCCCC1 (stereo not drawn)	11.1% (inactive)
CCC(=O)c1c[nH]c(C(=O)NCC2CCCO2)c1 (stereo not drawn)	2.61% (inactive)
Cc1ccc(SCCC(=O)OCC(=O)Nc2ncc(Cl)cc2Cl)cc1	5.65% (inactive)
Cc1ccc(N2C(=O)C3N=NN(CC(=O)N4N=C(c5cccc6ccccc56)CC4c4ccccc4)C3C2=O)cc1 (stereo not drawn)	5.5% (inactive)
Cc1ccc2nc(-c3ccccn3)cc(C(=O)Nc3ccc4c(c3)OCO4)c2c1	25.5% (active)
COc1ccc(-c2[nH]nc(-c3ccccc3)c2-c2nc3ccccc3[nH]2)cc1	17% (inactive)
O=C(NCCc1ccc2c(c1)OCCO2)c1cc2ccccc2o1	14.6% (inactive)
COc1ccccc1N1CCN(C(=O)CN(Cc2ccc(Cl)cc2)S(C)(=O)=O)CC1	3.69% (inactive)
Oc1ccc(-c2[nH]ncc2-c2nc3ccccc3s2)c(O)c1	3.58% (inactive)
COC(=O)c1ccc(COC(=O)c2c(C)nn(Cc3ccccc3Cl)c2Cl)o1	8.24% (inactive)
COc1cccc(CNCCc2c[nH]c3ccccc23)c1OCc1ccccc1F	16.7% (inactive)
CCCSc1nc(NCc2ccco2)c2c3c(sc2n1)COC(C)(CC)C3 (stereo not drawn)	12.4% (inactive)
CCOC(=O)N1CCN(S(=O)(=O)c2ccc(C(=O)Nc3ccc(F)cc3F)cc2)CC1	10.3% (inactive)

Compound	inhibition
Cc1ccc(-c2cc(C(=O)N3CCc4ccccc4C3)no2)cc1	12.8% (inactive)
Cc1ccc(Cn2c(NC(=O)c3ccco3)nc3ccccc32)cc1	24.2% (active)
CC1CN(CCCOc2ccccc2-c2ccccc2)CC(C)O1 (stereo not drawn)	6.39% (inactive)
OC(COCCC12CC3CC(CC(C3)C1)C2)CN1CCCCC1 (stereo not drawn)	12.7% (inactive)
OCC1(CCc2ccccc2)CCN(Cc2ccc3nsnc3c2)CC1	9.39% (inactive)
CCCOC(=O)c1[nH]c2c(c1C)C(=O)CC(c1cccs1)C2 (stereo not drawn)	16.7% (inactive)
COC(=O)C1=C(Nc2ccc(C)cc2)C=C(C)C(C(=O)OC)C1c1ccc(F)cc1 (stereo not drawn)	15.2% (inactive)
C/C(=N\NC(=S)NCc1ccccc1)c1ccc(Cl)cc1	5.13% (inactive)
Cc1cc(C(C)(C)C)oc1C(=O)N(CC(=O)NC1CCCC1)Cc1ccc(Cl)cc1	19.8% (active)
c1ccc(-c2ccccc2OCCN2CCCCC2)cc1	6.63% (inactive)
CS(=O)(=O)N1CCCC(C(=O)N2CCOCC2)C1 (stereo not drawn)	0.64% (inactive)
CCCOc1ccc2c3c(c(=O)oc2c1OCCC)CCC3	15.6% (inactive)
COc1ccccc1C1C2=C(COC2=O)Nc2cc3c(cc21)OCO3 (stereo not drawn)	10.6% (inactive)
COc1ccc(C2Nc3ccccc3C(=O)N2Cc2ccccc2)cc1Cn1nnc2ccccc21 (stereo not drawn)	8.37% (inactive)
CCc1ccc(CNC(=O)C2CCCN(c3nc4ccccc4o3)C2)cc1 (stereo not drawn)	11% (inactive)
CCN1CCN(CCNC(=O)c2ccc(/C=C3/Sc4ccccc4N(Cc4cccc(C)c4)C3=O)cc2)CC1	27% (active)
O=S(=O)(O)c1nc2ccccc2n1Cc1ccc(Cl)cc1	5.74% (inactive)
O=C(CSc1nc2cc3c(cc2c(=O)n1CCC1=CCCCC1)OCO3)NCc1ccco1	2.11% (inactive)
CC(Oc1ccc2ccccc2c1)C(=O)NNC(=S)NC(=O)c1ccco1 (stereo not drawn)	10.2% (inactive)
CCOC(=O)CSc1nc2c(sc(=S)n2CCc2ccccc2)c(=O)n1Cc1ccco1	14.4% (inactive)
CC(Nc1nc(N2CCN(CCO)CC2)nc2ccccc12)c1ccccc1 (stereo not drawn)	10.1% (inactive)
CN(C)CCCCCN(C)Cc1cc2ccccc2o1	14.4% (inactive)
CCS(=O)(=O)n1nc(-c2ccccc2)nc1SCc1ccccc1	13.4% (inactive)

Compound	inhibition
O=C(CSc1nnnn1C1CCCC1)Nc1ccc2c(c1)OCCO2	7.69% (inactive)
Cc1ccc(C(=O)C[n+]2cc(-c3ccccc3)n3c2CCCCC3)cc1	14.5% (inactive)
CCCCn1nc(C(=O)N2CCc3ccccc32)c2ccccc2c1=O	3.7% (inactive)
COC(=O)c1ccc(C(NC(=O)OCc2ccccc2)/C(C)=C/[C@@H](C)C(=O)NCc2ccc(OC)c(OC)c2)cc1 (stereo partly drawn)	12.9% (inactive)
NC(N)=N/N=C/c1ccc(OCc2ccc(Cl)cc2Cl)cc1	30.3% (active)
Cc1ccccc1Nc1scc(-c2ccc(Br)cc2)[n+]1-c1ccccc1C	12.3% (inactive)
Fc1ccc(-c2nnc(CSc3nnc(-c4ccc5c(c4)OCO5)o3)o2)cc1	9.04% (inactive)
c1ccc2c(NC3C4CC5CC(C4)CC3C5)nc(N3CCOCC3)nc2c1 (stereo not drawn)	30.1% (active)
CC(=O)N1CC(C)c2scc(C)[n+]2-c2ccccc21 (stereo not drawn)	3.05% (inactive)
CCCCCCC(=O)Nc1nc(C)c(-c2csc(Nc3cccc(OC)c3)n2)s1	2.61% (inactive)
COc1ccc(C(=O)CSc2nnc(COc3ccccc3)n2Cc2ccco2)cc1	6.65% (inactive)
CCCC(=O)Nc1nc2ccc(NC(=O)c3c(F)c(F)c(OC)c(F)c3F)cc2s1	11.5% (inactive)
O=C1c2cccnc2C(Nc2ccc(S(=O)(=O)N3CCCCCC3)cc2)N1Cc1ccccc1 (stereo not drawn)	2.58% (inactive)
Cc1ccc(/C=N/NC(=O)COc2ccccc2-c2ccccc2)cc1	28.1% (active)
O=C(c1cc(-c2ccc(O)cc2)on1)N1CCCc2ccccc21	2.92% (inactive)
CCCCc1c(O)nc2n(c1=O)CCS2	2.74% (inactive)
O=C(CN1CCN(c2ncc(C(F)(F)F)cc2Cl)CC1)Nc1ccc2c(c1)OCO2	18.4% (active)
Cc1nc(-c2ccccc2)sc1C(=O)/C=C/c1ccccc1	16.5% (inactive)
COc1cc2c(C(=O)N3CCN(C)CC3)c(CSc3ccccc3)n(C)c2cc1Br	19.6% (active)
CCOC(=O)c1nn(-c2cccc(C)c2)cc1C(=O)c1ccccc1	6.78% (inactive)
CCOC1CCCCC1NS(=O)(=O)c1ccc(Cl)cc1 (stereo not drawn)	1.15% (inactive)
CC(C)(C)NCc1cc(Br)ccc1OC1CCCC1	10.4% (inactive)
